Source: PubChem BioAssay (NCI)
Compounds without any hit were thinned out: in the full panel of roughly 83,000, 20% have a hit.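 Values shown are percent growth following 48 h exposure of cells in 96-well plates to a single concentration of compound; below 10 was considered active.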 Unmarked numbers belong to inactive results. Activity calls are given as the source filed them.

The molecules below were run on HCT-15 colon (assay: NCI-60 one-dose screen, 48 h (100 = growth as untreated, 0 = no growth, -100 = all killed)). Details: 10 µM unless noted.
Experimental: Growth inhibition of the HCT-15 human tumor cell line is measured as a screen for anti-cancer activity. Cells are grown in 96 well plates and exposed to the test compound for 48 hours. Compounds are tested at a single concentration, which is 10^-5 M for most compounds. The reported endpoint is percent growth (GI% or GIPRCNT), where numbers from 0 - 100% represent growth inhibition, and numbers from -100% - 0 represent cell death. For example, a value of 40 represents 60% growth inhibition. A value of 0 means no net growth occurred over the course of the experiment. A value of -40 indicates 40% of cells at the beginning of the experiment died by the end of the experiment. A value of -100 means all cells are dead at the end of the experiment.
NCI-60 Human Tumor Cell Lines Screen was performed using the standard one-dose NCI protocol, which is described in more detail at https://dtp.cancer.gov/discovery_development/nci-60/default.htm.
Compounds with GIPRCNT values below 10 were considered active. Activity score was based on GIPRCNT using the following formula: […]
Score is 0 for GIPRCNT values of 100 or above, 50 for GIPRCNT values of 0, and 100 for GIPRCNT values of -100.

Question: `CCCCCOC(=O)c1c(C)[nH]c(/C=C2\N=C(c3ccc[nH]3)C=C2OC)c1C` was tested. Which growth did it give?
Answer: The growth was -28.8% (active).

Question: How did the growth turn out when `CC(C)c1ccc(Cc2cnc(NC(=O)c3cc(Br)cs3)s2)cc1` was run?
Answer: Its growth is 21.6%.

Question: With `CCOC(=O)C1=C(N)Oc2c(sc3c(F)cccc23)C1c1ccc(O)cc1` (stereo not given) as the molecule, how does the growth read?
Answer: The growth was 24.2%.

Question: Which growth does the source give for `O=C(/C=C(/C=C/c1ccc2[nH]ccc2c1)OB(F)F)/C=C/c1ccc2[nH]ccc2c1` here?
Answer: Its growth is -52.9% (active).

Question: How did the growth turn out when `O=C(Nc1cccc(Cl)c1)Nc1cccc(Cn2c(=O)[nH]c3ccc(Oc4ncccn4)cc3c2=O)c1` was run?
Answer: Its growth is 80.6%.

Question: How did the growth turn out when `N#CC1=C(N)Oc2c(c(=O)[nH]c3ccc(Cl)cc23)C12C(=O)c1ccccc1C2=O` was run?
Answer: The growth was 98.6%.

Question: With `Nc1c(C(=O)Nc2ccccc2F)sc2nc3c(cc12)CCCC3` as the molecule, how does the growth read?
Answer: Its growth is 28.7%.

Question: `COc1ccc(C2CC(c3ccc(Nc4nc(Nc5ccccc5)nc(Nc5ccccc5)n4)cc3)=NN2C(C)=O)cc1` (stereo not given) was tested. Which growth did it give?
Answer: Its growth is 96.9%.

Question: How did the growth turn out when `CC(=O)Oc1ccc(C)cc1C` was run?
Answer: The growth was 100%.

Question: For `COc1ccccc1CNc1c2ccccc2nc2ccccc12`, which growth is on record?
Answer: The growth was 26%.

Question: For `COC1=CC(c2ccc[nH]2)=N/C1=C\c1[nH]c(C)c(C)c1CCC(=O)OCc1ccccc1`, which growth is on record?
Answer: The growth was -32.2% (active).

Question: For `CC(=O)c1c(C)nc2ccccc2c1/C=C/c1ccc(F)cc1`, which growth is on record?
Answer: Its growth is 84.8%.

Question: How did the growth turn out when `N#CC1=C(c2ccccc2)Nc2c(c(-c3ccc(Cl)cc3)nn2-c2ccccc2)C12C(=O)Nc1ccc(Cl)cc12` (stereo not given) was run?
Answer: The growth was 61.8%.

Question: Which growth does the source give for `COc1cc(-c2nc3sccn3c2-c2ccnc(NCCNS(=O)(=O)c3ccccc3)n2)ccc1F` here?
Answer: The growth was 52.1%.

Question: With `CCCNC(=O)Nc1ccc2cc3ccc(NC(=O)NCCC)cc3nc2c1` as the molecule, how does the growth read?
Answer: The growth was 94.5%.

Question: How did the growth turn out when `COC(=O)c1nc(-c2ccccc2)oc1S(=O)(=O)Cc1ccccc1` was run?
Answer: Its growth is 62.2%.

Question: For `Cc1ccc(C)n1-c1ccccc1-n1c(C)ccc1C`, which growth is on record?
Answer: The growth was 115%.

Question: `CSc1nc(N)c(NS(=O)(=O)c2ccc(C(C)=O)cc2)c(=O)[nH]1` was tested. Which growth did it give?
Answer: The growth was 98.4%.

Question: `COc1ccc(OC)c(-c2nc(SCC(=O)c3ccc(C#N)cc3)[nH]c(=O)c2C#N)c1` was tested. Which growth did it give?
Answer: Its growth is 96.9%.

Question: How did the growth turn out when `COc1cc(-c2csc(NC(=O)c3ccc(N4CCOCC4)c(C(F)(F)F)c3)n2)cc(OC)c1OC` was run?
Answer: The growth was 11%.

Question: How did the growth turn out when `CC(C)=CCCC(C)c1ccc(C)c2c1OCN(CCCCCO)C2` (stereo not given) was run?
Answer: The growth was 94%.

Question: `O=c1c2cnn(-c3ccccc3)c2n2c(CN3CCOCC3)nnc2n1-c1ccccc1` was tested. Which growth did it give?
Answer: The growth was 101%.

Question: With `CC(=O)N1N=C(c2ccc(Nc3nc(Nc4ccccc4)nc(Nc4ccccc4)n3)cc2)CC1c1cccc([N+](=O)[O-])c1` (stereo not given) as the molecule, how does the growth read?
Answer: The growth was 110%.

Question: `O=C1C(=O)N(Cc2ccc(-c3ccccc3)cc2)c2ccc(OC(F)(F)F)cc21` was tested. Which growth did it give?
Answer: The growth was 10.3%.

Question: For `COc1cc2ncnc(Nc3ccc(F)c(Cl)c3)c2cc1OCC(=O)N1CCN(c2ccccc2)CC1`, which growth is on record?
Answer: The growth was 90.7%.

Question: With `Fc1cccc(Oc2ccc(Nc3ncnc4ccc(OCCCN5CCOCC5)cc34)cc2Cl)c1` as the molecule, how does the growth read?
Answer: Its growth is 10.8%.

Question: Which growth does the source give for `CC(=O)Oc1ccc(N2C(=O)C(Cl)=C(Nc3cccc(C(F)(F)F)c3)C2=O)cc1` here?
Answer: Its growth is 84%.

Question: How did the growth turn out when `COC(=O)c1c(C)c2n(c1C)C(=O)C(c1ccccc1)=C2` was run?
Answer: The growth was 80.4%.

Question: How did the growth turn out when `N#Cc1ccc(O)c(C2=NCC(c3cccc(Oc4ccccc4)c3)O2)c1` (stereo not given) was run?
Answer: Its growth is 26.8%.

Question: For `Clc1ccc2c(c1)C(c1c[nH]c3ccccc13)(c1c[nH]c3ccccc13)CCO2`, which growth is on record?
Answer: The growth was 87.1%.

Question: `Nc1c(C(=O)Nc2ccncc2)sc2nc3c(cc12)C(O)CCC3` (stereo not given) was tested. Which growth did it give?
Answer: Its growth is 86.3%.

Question: Which growth does the source give for `CC(C)(Sc1cc(C(C)(C)C)c(OC(=O)CCCC(=O)O)c(C(C)(C)C)c1)Sc1cc(C(C)(C)C)c(OC(=O)CCCC(=O)O)c(C(C)(C)C)c1` here?
Answer: Its growth is 7.28% (active).

Question: With `CC1CN(S(=O)(=O)c2oc(-c3ccc(Cl)cc3)nc2C#N)CC(C)O1` (stereo not given) as the molecule, how does the growth read?
Answer: The growth was -26.5% (active).

Question: How did the growth turn out when `Cc1csc(Nc2nc(-c3ccccn3)nc(C(Cl)(Cl)Cl)n2)n1` was run?
Answer: Its growth is 57.2%.

Question: With `Cn1cc(-c2csc(-c3cn(C(=O)OC(C)(C)C)c4ccc(Br)cc34)n2)c2ccnc(Cl)c21` as the molecule, how does the growth read?
Answer: Its growth is 24.2%.

Question: `O=C(CSc1nc2ccc([N+](=O)[O-])cc2[nH]1)Nc1ccc([N+](=O)[O-])cc1` was tested. Which growth did it give?
Answer: The growth was 22.9%.

Question: `CCN1C(=O)N(CC)C2C1NN=c1s/c(=C\c3ccccc3F)c(=O)n12` (stereo not given) was tested. Which growth did it give?
Answer: Its growth is 8.45% (active).

Question: `CC(=O)N1N=C(c2ccc(Nc3nc(Nc4ccccc4)nc(Nc4ccccc4)n3)cc2)CC1c1ccccc1` (stereo not given) was tested. Which growth did it give?
Answer: The growth was 87%.

Question: How did the growth turn out when `O=C(CSc1nc2sc3c(c2c(=O)n1-c1ccccc1)CCCCC3)N/N=C/c1cccc([N+](=O)[O-])c1` was run?
Answer: Its growth is 53.8%.

Question: `CCOC(=O)n1cc(-c2nonc2-c2cn(C(=O)OCC)c3ccc(Br)cc23)c2ccccc21` was tested. Which growth did it give?
Answer: The growth was 76.8%.
